This passage reports outcome and Potency results from PubChem BioAssay (NCATS).

Structures are written as SMILES. Inconclusive results are not listed. Where a call stands in place of a potency, no number is given. The source made the active and inactive calls. The call rests on the fitted dose curve.

A short description of this experiment: Primary qHTS for Huh7 cytotoxicity: counterscreen for inhibitors of MERS-S pseudotyped particle cell entry (AID 1479147). The settings on record: cell viability read-out; series mostly up to 57.1 µM. For orientation: Quantitative high-throughput screening tests each substance at several concentrations.
Turning to `C/C(=C(\CCOP(=O)(O)O)SC(=O)c1ccccc1)N(C=O)Cc1cnc(C)nc1N`, the outcome was “inactive [at 5.34 µM]”.

As to `NCC1CCC(C(=O)Oc2ccc(CCC(=O)O)cc2)CC1` (configuration not stated), the Potency entry is “inactive”.

With `CC[N+]1(CC)CCC(=C(c2ccccc2)c2ccccc2)C1C` (configuration not stated), the Potency result is “inactive”.

In the case of `CCCn1cnc2c1c(=O)n(CCCCC(C)=O)c(=O)n2C`, the Potency entry was “inactive”.

Consider `CCCCCOc1ccc(C2SC(=O)NC2=O)cc1OCC` (configuration not stated), for which the Potency result was “inactive”.

For the compound `CC1=C(CC(=O)O)c2cc(F)ccc2/C1=C\c1ccc(S(C)=O)cc1` (configuration not stated), the Potency result is “inactive”.

In the case of `COc1ccc2c(c1)c(CC(=O)OCC(=O)O)c(C)n2C(=O)c1ccc(Cl)cc1`, the Potency result was “inactive”.

Take `Cc1c(C)c2c(c(C)c1OC(=O)CCC(=O)OCCO)CC[C@@](C)(CCC[C@H](C)CCC[C@H](C)CCCC(C)C)O2`: the Potency entry was “inactive”.

As for `CCCc1ncc(C[n+]2ccccc2C)c(N)n1`, the Potency result is “inactive”.

For `Nc1c2c(nc3ccccc13)CCCC2`, the Potency entry is “inactive”.

Regarding `CSc1ccc(C(=O)c2[nH]c(=O)[nH]c2C)cc1`, the Potency entry is “inactive”.

For `CC(=O)OCC(=O)[C@@]12N=C(C)O[C@@H]1C[C@H]1[C@@H]3CCC4=CC(=O)C=C[C@]4(C)[C@H]3[C@@H](O)C[C@@]12C`, the Potency result was “inactive”.

For `CCCOc1ccc2nc(NC(=O)OC)[nH]c2c1`, the Potency result was “inactive”.

On to `NC(N)=NC(=O)c1nc(Cl)c(N)nc1N`, for which the Potency entry is “inactive”.

On to `CC(C)(C)C(=O)C(Oc1ccc(Cl)cc1)n1ccnc1` (configuration not stated), for which the Potency result is “inactive”.

Turning to `C[C@]1(Cn2ccnn2)[C@H](C(=O)O)N2C(=O)C[C@H]2S1(=O)=O`, the Potency result was “inactive”.

In the case of `CN(C)[C@@H]1C(=O)C(C(=O)NCN2CCCC2)=C(O)[C@@]2(O)C(=O)C3=C(O)c4c(O)cccc4[C@@](C)(O)C3C[C@@H]12` (some centres not stated), the Potency result was “inactive”.
